Measurements taken from PubChem BioAssay (Tox21).
Several values for one entry are separate records, joined by “and”; a condition that tells them apart may be missing. Identical values can stand only once. Results filed as inconclusive are left out. Activity calls are given as the source filed them. Unless noted, calls follow the shape of the dose curve; as a rule, active = well fitted curve in the direction sought with a large enough effect in the repeat runs; inconclusive = weak or mixed curves; inactive = no such curve, though single readings can be large; an effect the other way counts as inactive or inconclusive.

Experiments:
[1] = qHTS assay to identify small molecule antagonists of the glucocorticoid receptor (GR) signaling pathway - cell viability counter screen (AID 720693); also: nearly all actives have a fitted effect of over 55% in size; also: potency is read from the fitted curve at half-maximal effect
[2] = qHTS assay for identifying genotoxic compounds that show differential cytotoxicity against isogenic chicken DT40 cell lines with known DNA damage response pathways - wild type cell line (AID 743012); also: nearly all actives have a fitted effect of over 60% in size; also: potency is read from the fitted curve at half-maximal effect
In short: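 CellTiter-Glo luminescence readout of viability in wild type DT40 cells after 40 h compound exposure at 37 C/5% CO2; 300 cells/well; reagent incubated 30 min at room temperature before reading.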

[3] = qHTS assay for identifying genotoxic compounds that show differential cytotoxicity against isogenic chicken DT40 cell lines with known DNA damage response pathways - Rev3 mutant cell line (AID 743014); also: nearly all actives have a fitted effect of over 55% in size; also: potency is read from the fitted curve at half-maximal effect
[4] = qHTS assay for identifying genotoxic compounds that show differential cytotoxicity against isogenic chicken DT40 cell lines with known DNA damage response pathways - Rad54/Ku70 mutant cell line (AID 743015); also: nearly all actives have a fitted effect of over 60% in size; also: potency is read from the fitted curve at half-maximal effect
[5] = target: Androgen receptor (Homo sapiens) (UniProt P10275); experiment: qHTS assay to identify small molecule antagonists of the androgen receptor (AR) signaling pathway (AID 743035; active = well fitted inhibition curve with a large enough effect in the signal ratio in the repeat runs, not every such curve was filed as active; the % refers to the signal ratio)
Chain of Androgen receptor (Homo sapiens) (P10275 whole entry, looked up): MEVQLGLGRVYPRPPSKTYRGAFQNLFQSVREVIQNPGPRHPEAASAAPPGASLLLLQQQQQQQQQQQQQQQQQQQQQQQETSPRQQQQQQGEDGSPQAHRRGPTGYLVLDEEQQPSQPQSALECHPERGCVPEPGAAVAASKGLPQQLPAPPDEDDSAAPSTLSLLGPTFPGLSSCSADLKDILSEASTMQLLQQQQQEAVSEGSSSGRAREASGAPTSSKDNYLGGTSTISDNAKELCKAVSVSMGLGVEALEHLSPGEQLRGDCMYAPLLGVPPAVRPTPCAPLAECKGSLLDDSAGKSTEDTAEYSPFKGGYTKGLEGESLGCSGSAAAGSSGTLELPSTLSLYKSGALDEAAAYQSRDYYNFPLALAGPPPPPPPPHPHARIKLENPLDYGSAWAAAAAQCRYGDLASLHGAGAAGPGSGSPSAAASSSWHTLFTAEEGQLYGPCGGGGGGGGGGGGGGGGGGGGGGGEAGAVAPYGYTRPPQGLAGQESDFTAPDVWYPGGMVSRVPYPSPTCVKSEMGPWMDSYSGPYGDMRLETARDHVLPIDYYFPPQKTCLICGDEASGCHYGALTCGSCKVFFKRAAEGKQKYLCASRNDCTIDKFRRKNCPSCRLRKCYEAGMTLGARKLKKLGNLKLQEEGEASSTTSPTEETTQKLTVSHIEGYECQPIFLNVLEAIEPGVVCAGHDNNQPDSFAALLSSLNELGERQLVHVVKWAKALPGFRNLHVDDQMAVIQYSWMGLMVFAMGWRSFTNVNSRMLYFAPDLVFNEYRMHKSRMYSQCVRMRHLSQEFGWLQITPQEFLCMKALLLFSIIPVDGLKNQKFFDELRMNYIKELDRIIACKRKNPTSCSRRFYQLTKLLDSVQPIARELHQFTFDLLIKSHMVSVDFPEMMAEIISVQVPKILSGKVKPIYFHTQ
In short: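 AR-bla HEK293 reporter cells; 4 h settle at 37C/5% CO2; compound + R1881 agonist, 16 h at 37C; LiveBLAzer B/G FRET substrate 2 h RT; fluorescence intensity read. qHTS format.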

[6] = target: Androgen receptor (Homo sapiens) (UniProt P10275); experiment: qHTS assay to identify small molecule agonists of the androgen receptor (AR) signaling pathway using the MDA cell line (AID 743040; also: nearly all actives have a fitted effect of over 20% in size)
In short: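 Luciferase read-out, ONE-Glo, 30 min RT. Cells: MDA-kb2 AR-luc, MMTV promoter with AR and GR response elements. Compound exposure 16 h, 37C, 0% CO2, after 5 h pre-incubation. qHTS agonist mode.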

[7] = qHTS assay to identify small molecule antagonists of the androgen receptor (AR) signaling pathway using the MDA cell line - cell viability counter screen (AID 743041; also: nearly all actives have a fitted effect of over 45% in size; also: potency is read from the fitted curve at half-maximal effect)
In short: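 Cytotoxicity counter screen: MDA-kb2 AR-luc cells, compound + R1881, 16 h, 37C, 0% CO2; CellTiter-Fluor added at 15.5 h, fluorescence read after 30 min.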

[8] = qHTS assay to identify small molecule antagonists of the thyroid receptor (TR) signaling pathway - cell viability counter screen (AID 743064); also: nearly all actives have a fitted effect of over 50% in size; also: potency is read from the fitted curve at half-maximal effect
In short: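 GH3.TRE-Luc rat pituitary cells carrying a TRE-luciferase reporter were treated with compound plus 1 nM T3 (final) for 23.5 h at 37 °C. Viability was then read in the same wells by CellTiter-Fluor fluorescence after a further 30 min.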

[9] = qHTS assay to identify small molecule antagonists of the thyroid receptor (TR) signaling pathway (AID 743065); also: nearly all actives have a fitted effect of over 55% in size; also: potency is read from the fitted curve at half-maximal effect; as to activity, negative = inhibition: series mostly up to about 70 µM
In short: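 GH3.TRE-Luc rat pituitary cells (two TREs driving luciferase) were dosed with compound, then stimulated with 1 nM T3 (final) for 23.5 h at 37 C. ONE-Glo luminescence was the read-out, with CellTiter-Fluor fluorescence as the cytotoxicity counter-screen.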

[10] = system: thyroid hormone receptor (rat, GH3 cells); experiment: qHTS assay to identify small molecule agonists of the thyroid receptor (TR) signaling pathway (AID 743066; calls by dose curve)
[11] = target: Estrogen receptor (Homo sapiens) (UniProt P03372); experiment: qHTS assay to identify small molecule antagonists of the estrogen receptor alpha (ER-alpha) signaling pathway (AID 743069; active = well fitted curve in the direction sought with a large enough effect in the signal ratio in the repeat runs, not every such curve was filed as active; the % refers to the signal ratio; also: potency is read from the fitted curve at half-maximal effect)
Chain of Estrogen receptor (Homo sapiens) (P03372 whole entry, looked up): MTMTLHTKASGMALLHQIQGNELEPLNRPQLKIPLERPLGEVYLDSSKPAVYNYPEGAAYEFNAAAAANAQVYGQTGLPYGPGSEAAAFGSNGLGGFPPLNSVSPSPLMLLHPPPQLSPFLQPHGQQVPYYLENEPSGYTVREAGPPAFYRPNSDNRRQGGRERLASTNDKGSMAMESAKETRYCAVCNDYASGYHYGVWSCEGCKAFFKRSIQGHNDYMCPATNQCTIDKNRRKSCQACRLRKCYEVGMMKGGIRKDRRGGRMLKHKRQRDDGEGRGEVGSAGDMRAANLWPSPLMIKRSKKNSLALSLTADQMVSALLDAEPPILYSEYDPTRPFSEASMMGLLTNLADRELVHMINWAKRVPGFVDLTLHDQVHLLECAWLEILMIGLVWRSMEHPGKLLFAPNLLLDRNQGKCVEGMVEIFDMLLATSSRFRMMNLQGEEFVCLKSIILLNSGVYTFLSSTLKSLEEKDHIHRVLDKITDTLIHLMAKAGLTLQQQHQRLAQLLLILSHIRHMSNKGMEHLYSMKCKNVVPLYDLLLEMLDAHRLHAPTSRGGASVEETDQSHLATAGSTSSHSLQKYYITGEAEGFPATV
In short: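 Beta-lactamase FRET fluorescence is read after 2 hr at room temperature with LiveBLAzer B/G substrate. Before that, ER-alpha-bla HEK293 cells sit 4 hr after plating, then receive compound plus 17beta-estradiol and incubate 18 hr at 37C.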

[12] = qHTS assay to identify small molecule antagonists of the estrogen receptor alpha (ER-alpha) signaling pathway - cell viability counter screen (AID 743074; calls by dose curve;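 also: HEK293 cells carrying ER-alpha-UAS-bla reporter stimulated with 17beta-estradiol; nearly all actives have a fitted effect of over 45% in size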; also: potency is read from the fitted curve at half-maximal effect)
[13] = target: Estrogen receptor (Homo sapiens) (UniProt P03372); experiment: qHTS assay to identify small molecule agonists of the estrogen receptor alpha (ER-alpha) signaling pathway (AID 743075; calls by dose curve)
[14] = target: Estrogen receptor (Homo sapiens) (UniProt P03372); experiment: qHTS assay to identify small molecule agonists of the estrogen receptor alpha (ER-alpha) signaling pathway using the BG1 cell line (AID 743079); also: nearly all actives have a fitted effect of over 20% in size; also: potency is read from the fitted curve at half-maximal effect
[15] = qHTS assay to identify small molecule antagonists of the estrogen receptor alpha (ER-alpha) signaling pathway using the BG1 cell line (AID 743080; calls by dose curve; also: series mostly up to about 70 µM; nearly all actives have a fitted effect of over 25% in size)
In short: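 Antagonist mode: compounds in DMSO were pinned onto BG1-Luc-4E2 cells alongside 17beta-estradiol agonist, incubated 21.5 h, and ERE-driven luciferase measured with ONE-Glo. Cytotoxicity was multiplexed using CellTiter-Fluor fluorescence.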

[16] = qHTS assay to identify small molecule antagonists of the estrogen receptor alpha (ER-alpha) signaling pathway using the BG1 cell line - cell viability counter screen (AID 743081);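 also: compound given together with 17beta-estradiol as the ER stimulus; nearly all actives have a fitted effect of over 45% in size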; also: potency is read from the fitted curve at half-maximal effect; as to activity change, negative = cytotoxicity: series mostly up to about 70 µM
Aromatase (Homo sapiens) = Aromatase (Homo sapiens) (UniProt P11511); experiment: qHTS assay to identify aromatase inhibitors (AID 743083); also: nearly all actives have a fitted effect of over 55% in size; also: potency is read from the fitted curve at half-maximal effect; as to activity, negative = inhibition: series mostly up to about 70 µM
Chain of Aromatase (Homo sapiens) (P11511 whole entry, looked up): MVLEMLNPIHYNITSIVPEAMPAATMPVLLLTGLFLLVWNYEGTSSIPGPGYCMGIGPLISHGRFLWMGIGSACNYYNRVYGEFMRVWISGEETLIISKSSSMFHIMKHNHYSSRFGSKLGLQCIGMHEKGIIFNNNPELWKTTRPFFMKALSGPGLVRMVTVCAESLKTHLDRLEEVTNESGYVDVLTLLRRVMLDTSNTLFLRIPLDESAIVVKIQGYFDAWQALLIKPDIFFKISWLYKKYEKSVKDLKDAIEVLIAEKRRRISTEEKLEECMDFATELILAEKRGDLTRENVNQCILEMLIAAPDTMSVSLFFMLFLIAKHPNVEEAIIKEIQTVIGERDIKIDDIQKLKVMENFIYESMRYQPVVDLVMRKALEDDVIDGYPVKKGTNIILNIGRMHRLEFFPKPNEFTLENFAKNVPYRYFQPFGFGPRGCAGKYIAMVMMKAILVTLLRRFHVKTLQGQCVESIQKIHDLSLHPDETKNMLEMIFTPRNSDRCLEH

[17] = qHTS assay to identify small molecule antagonists of the androgen receptor (AR) signaling pathway - cell viability counter screen (AID 743033; also: nearly all actives have a fitted effect of over 45% in size)
[18] = target: Androgen receptor (Homo sapiens) (UniProt P10275); experiment: qHTS assay to identify small molecule agonists of the androgen receptor (AR) signaling pathway (AID 743036; active = well fitted activation curve with a large enough effect in the signal ratio in the repeat runs, with a control signal flat, not every such curve was filed as active; the % refers to the signal ratio)
In short: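 HEK293 cells stably carrying a UAS-driven beta-lactamase reporter (GeneBLAzer AR-UAS-bla-GripTite) were plated at 2,000 cells/well, rested 4 h at 37C, then exposed to compounds in DMSO for 16 h. LiveBLAzer B/G FRET substrate was added for 2 h at room temperature; fluorescence read.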

[19] = target: Androgen receptor (Homo sapiens) (UniProt P10275); experiment: qHTS assay to identify small molecule antagonists of the androgen receptor (AR) signaling pathway using the MDA cell line (AID 743042; also: nearly all actives have a fitted effect of over 55% in size)
In short: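 MDA-kb2 breast carcinoma cells carrying MMTV-luciferase (AR/GR responsive) were co-treated with compounds and the agonist R1881 for 16 h at 37C. Inhibition read as ONE-Glo luminescence; CellTiter-Fluor fluorescence measured in parallel for cytotoxicity.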
% is scaled to controls: 0 for no effect and ±100 for the full control effect.

FC(F)(F)c1cccc(Cl)c1
inactive: Potency [1] | Potency [2] | Potency [3] | Potency [4] | Potency [5] | outcome [6] | Potency [7] | Potency [8] | Potency [9] | outcome [10] | Potency [11] | Potency [12] | Potency [13] | Potency [14] | Potency [15] | Potency [16] | Potency (Aromatase (Homo sapiens))

C=C(C)C(=O)OCCCCCCCCCC
inactive: Potency [1] | Potency [2] | Potency [3] | Potency [4] | Potency [7] | Potency [8] | Potency [9] | outcome [10] | Potency [11] | Potency [12] | Potency [13] | Potency [14] | Potency [15] | Potency [16] | Potency (Aromatase (Homo sapiens))

Nc1nc2c(ncn2COCCO)c(=O)[nH]1
active: Potency [2] 2.54 µM | Potency [3] 2.27 µM | Potency [4] 4.52 µM
inactive: Potency [1] | Potency [17] | Potency [7] | Potency [12] | Potency [13] | Potency [14] | Potency [15] | Potency [16] | Potency (Aromatase (Homo sapiens))

Cc1ccc(O)c(N)c1
active: Potency [2] 54.5 µM | Potency [3] 54.5 µM | Potency [4] 61.2 µM | Potency [8] 30.7 µM | Potency [9] 43.3 µM
inactive: Potency [1] | Potency [17] | outcome [10] | Potency [12] | Potency [13] | Potency [16]

CCCC1CCC(=O)CC1
inactive: Potency [1] | Potency [2] | Potency [3] | Potency [4] | Potency [7] | Potency [8] | Potency [9] | outcome [10] | Potency [12] | Potency [13] | Potency [14] | Potency [15] | Potency [16] | Potency (Aromatase (Homo sapiens))

O=C1OC2(c3ccc(O)cc3Oc3cc(O)ccc32)c2ccc(N=C=S)cc21
inactive: Potency [1] | Potency [2] | Potency [3] | Potency [4] | Potency [17] | Potency [9] | outcome [10] | Potency [12] | Potency [16] | Potency (Aromatase (Homo sapiens))

Nc1nc(-c2ccccc2)cs1
inactive: Potency [1] | Potency [2] | Potency [4] | Potency [17] | Potency [7] | Potency [8] | Potency [12] | Potency [16] | Potency (Aromatase (Homo sapiens))

CCN1C(=O)c2ccccc2C1Nc1ccc(OCCN2CCCCC2)cc1 (stereo not given)
inactive: Potency [1] | Potency [3] | Potency [17] | Potency [5] | Potency [18] | outcome [6] | Potency [7] | Potency [19] | Potency [8] | Potency [9] | outcome [10] | Potency [12] | Potency [13] | Potency [14] | Potency [15] | Potency (Aromatase (Homo sapiens))
active: Potency [2] 26.6 µM

CCCCCCCCCCCCCCCC[N+](C)(C)CC
inactive: Potency [13]
active: Potency [1] 13.4 µM and 17.4 µM | Potency [2] 376 nM and 866 nM | Potency [3] 422 nM and 866 nM | Potency [4] 473 nM and 866 nM | Potency [7] 18.8 µM and 43.4 µM | Potency [8] 5.96 µM and 15.4 µM | Potency [12] 19 µM and 55.1 µM | Potency [16] 54.6 µM | Potency (Aromatase (Homo sapiens)) 9.44 µM and 8.66 µM

O=S(=O)(O)c1ccc(N=Nc2c(O)ccc3ccccc23)cc1
active: Potency [2] 61.1 µM | Potency [3] 30.6 µM | Potency [4] 54.5 µM | Potency [7] 27.3 µM | Potency [8] 30.6 µM | Potency [16] 27.3 µM
inactive: Potency [1] | outcome [10] | Potency [11] | Potency [12] | Potency [13] | Potency [14]

O=C(O)O
inactive: viability change, negative = cytotoxic [1] 4.34% [at 7.04 µM] | activity change, negative = cytotoxicity [2] -8.76% [at 8.52 µM] | activity, negative = cytotoxicity [3] -2.82% [at 8.53 µM] | activity change, negative = cytotoxicity [4] -2.06% [at 8.55 µM] | activity change, negative = cytotoxic [8] -0.346% [at 8.44 µM] | activity, negative = inhibition [9] -9.25% [at 8.44 µM] | activation [10] 0.119% [at 8.08 µM] | activity, negative = cytotoxicity [12] 16.5% [at 6.72 µM] | activation [13] -2.02% [at 6.71 µM] | activity change, negative = inhibition [15] 10.7% [at 8.47 µM] | activity change, negative = cytotoxicity [16] -13.4% [at 8.47 µM] | activity, negative = inhibition (Aromatase (Homo sapiens)) -0.932% [at 8.47 µM]

CCCCCCCCCCC[C@@H](C[C@@H]1OC(=O)[C@H]1CCCCCC)OC(=O)[C@H](CC(C)C)NC=O
inactive: Potency [1] | Potency [7] | Potency [8] | Potency [9] | outcome [10] | Potency [12] | Potency [13] | Potency [14] | Potency [15] | Potency (Aromatase (Homo sapiens))
active: Potency [2] 1.06 µM | Potency [3] 0.376 µM

CCn1c2ccccc2c2cc([N+](=O)[O-])ccc21
inactive: Potency [1] | Potency [8] | outcome [10] | Potency [12] | Potency [13] | Potency [14] | Potency [15] | Potency [16] | Potency (Aromatase (Homo sapiens))
active: Potency [2] 48.6 µM | Potency [3] 27.3 µM | Potency [4] 54.5 µM

C=CCn1c(=O)n(CC=C)c(=O)n(CC=C)c1=O
inactive: Potency [1] | Potency [2] | Potency [4] | Potency [17] | Potency [7] | Potency [8] | Potency [9] | outcome [10] | Potency [12] | Potency [16] | Potency (Aromatase (Homo sapiens))

CCCCCCC1CCCC(=O)O1 (stereo not given)
inactive: Potency [1] | Potency [2] | Potency [3] | Potency [4] | Potency [8] | outcome [10] | Potency [12] | Potency [16]

OCCN1CCN(CCCN2c3ccccc3Sc3ccc(C(F)(F)F)cc32)CC1
active: Potency [2] 3.76 µM | Potency [3] 1.68 µM | Potency [4] 4.22 µM | Potency [8] 6.68 µM | Potency [9] 6.68 µM
inactive: Potency [1] | Potency [12] | Potency [13] | Potency [14] | Potency [15] | Potency [16]

OC12N=C(c3ccccc3)SC1Cc1cc(Cl)ccc12 (stereo not given)
inactive: Potency [1] | Potency [7] | Potency [12] | Potency [13] | Potency [16] | Potency (Aromatase (Homo sapiens))
active: Potency [2] 68.6 µM | Potency [3] 68.6 µM | Potency [4] 43.3 µM | Potency [9] 61.1 µM | Potency [11] 54.9 µM [inhibitor] | Potency [14] 27.3 µM
